In PubChem BioAssay (Tox21):
Results filed as inconclusive are left out. Calls of active or inactive are those of the source. Unless noted, calls follow the shape of the dose curve; as a rule, active = well fitted curve in the direction sought with a large enough effect in the repeat runs; inconclusive = weak or mixed curves; inactive = no such curve, though single readings can be large; an effect the other way counts as inactive or inconclusive.

Columns and labels:
[1] = qHTS assay to identify small molecule antagonists of the estrogen related receptor signaling pathway with the pleiotropic PPARgamma coactivator (PGC) from Tox21 10K library - cell viability counter screen (AID 1224840; active = well fitted cell-killing curve with a large enough effect in the repeat runs, not every such curve was filed as active; also: nearly all actives have a fitted effect of over 40% in size)
In short: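 Following seeding of 2,000 PGC/ERR cells/well and 6 hours' incubation, test compounds were delivered in DMSO. The plates then sat 17.5 hours at 37 C before a fluorogenic live-cell protease reagent (CellTiter-Fluor) was read after 30 min.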

[2] = biological target: Thyrotropin receptor (Homo sapiens) (UniProt P16473); experiment: qHTS assay to identify small molecule agonists of the thyroid stimulating hormone receptor (TSHR) signaling pathway (AID 1224843; calls by dose curve; also: nearly all actives have a fitted effect of over 45% in size)
In short: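 Steps: seed 800 TSHR-HEK293 cells per well; add test compound and hold 30 min at ambient temperature; dispense cAMP-d2 then anti-cAMP cryptate; incubate 1 h at ambient; measure fluorescence intensity.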

[3] = qHTS assay to identify small molecule agonists of the hypoxia (HIF-1) signaling pathway - cell viability counter screen (AID 1224844; calls by dose curve; also: nearly all actives have a fitted effect of over 50% in size)
In short: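 Cells (HRE-bla ME-180, 2,000 per well) sat 5 hrs at 37C, got compound for 17 hrs, were read for CCF4-AM FRET, and were finally lysed with CellTiter-Glo for a 30 min room-temperature luminescence read.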

[4] = qHTS assay to identify small molecule agonists of H2AX - cell viability counter screen (AID 1224847; calls by dose curve; also: top concentration of the series differs between compounds; nearly all actives have a fitted effect of over 30% in size)
In short: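 Counter-screen for viability: CellTiter-Glo ATP luminescence read after 3 h compound treatment (15-point titration, 0.76% DMSO final) of CHO-K1 cells at 37C, with 30 min room-temperature reagent incubation.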

[5] = qHTS RealTime-Glo MT Cell Viability Assay in HepG2 cells - 24 hour (AID 1224867); also: nearly all actives have a fitted effect of over 50% in size
In short: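 Cells + NanoLuc/prosubstrate dispensed (600 cells/well) → 5 h at 37 C/5% CO2 → compounds in DMSO transferred → 40 h incubation at 37 C, luminescence read at 0, 8, 16, 24, 32, 40 h.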

[6] = qHTS RealTime-Glo MT Cell Viability Assay in HEK293 cells - 32 hour (AID 1224868); also: top concentration of the series differs between compounds; nearly all actives have a fitted effect of over 50% in size
In short: (§1)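 Tox21 10K qHTS, HEK293, 600 cells/well, RealTime-Glo reagent co-dispensed with cells; 5 h preincubation, compound by pintool, 37 C, luminescence at 0–40 h.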

[7] = A CellTox Green Cytotoxicity Assay to monitor cytotoxicity in HEK293 cells - 0 hour (AID 1224869); also: nearly all actives have a fitted effect of over 50% in size
In short: (§2)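 Fluorescence intensity, read at 0, 8, 16, 24, 32 and 40 h of compound treatment, reflected dye binding to DNA of dead HEK293 cells; compounds (23 nL, DMSO) were added 5 h after plating cells with reagent.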

[8] = qHTS RealTime-Glo MT Cell Viability Assay in HepG2 cells - 40 hour (AID 1224870); also: nearly all actives have a fitted effect of over 50% in size
In short: (§3)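 HepG2 cells (600/well) mixed with RealTime-Glo MT reagent, settled 5 h at 37 C/5% CO2 before compound addition. Nonlytic NanoLuc luminescence from viable-cell prosubstrate reduction read repeatedly during 40 h treatment at 37 C.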

[9] = qHTS RealTime-Glo MT Cell Viability Assay in HEK293 cells - 16 hour (AID 1224872)
In short: as §1

[10] = qHTS RealTime-Glo MT Cell Viability Assay in HepG2 cells - 8 hour (AID 1224873); also: nearly all actives have a fitted effect of over 55% in size
In short: as §3

[11] = qHTS RealTime-Glo MT Cell Viability Assay in HEK293 cells - 40 hour (AID 1224874); conditions: RealTime-Glo luminescence; max response: active compounds read low; also: nearly all actives have a fitted effect of over 50% in size
In short: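 Viable HEK293 cells reduce a cell-permeant prosubstrate; the product diffuses out and is consumed by NanoLuc in the medium to give light. Compounds went in after a 5 h incubation and plates were read over the treatment course.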

[12] = A CellTox Green Cytotoxicity Assay to monitor cytotoxicity in HepG2 cells - 16 hour (AID 1224876); also: nearly all actives have a fitted effect of over 45% in size
In short: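 Using 1536-well format, dye-containing HepG2 suspension was seeded, allowed 5 h at 37 C/5% CO2, dosed by pintool with compounds, positive and negative controls, and imaged for fluorescence across 40 h.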

[13] = qHTS assay to identify small molecule agonists of the hypoxia (HIF-1) signaling pathway (AID 1224846; active = well fitted activation curve with a large enough effect in the signal ratio in the repeat runs, not every such curve was filed as active; the % refers to the signal ratio)
In short: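 A low-serum medium (0.5% dialyzed FBS) holding 2,000 HRE-bla ME-180 cells per well is preincubated for 5 hrs, dosed with compounds by pintool, and kept a further 17 hrs at 37C, 5% CO2 before CCF4-AM FRET detection of beta-lactamase.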

[14] = A CellTox Green Cytotoxicity Assay to monitor cytotoxicity in HEK293 cells - 40 hour (AID 1224871); also: nearly all actives have a fitted effect of over 45% in size
In short: as §2

[15] = A CellTox Green Cytotoxicity Assay to monitor cytotoxicity in HEK293 cells - 24 hour (AID 1224875); also: series mostly up to about 77 µM; nearly all actives have a fitted effect of over 45% in size
In short: as §2

[16] = qHTS assay to identify small molecule agonists of H2AX (AID 1224845; active = well fitted activation curve with a large enough effect in the signal ratio in the repeat runs, not every such curve was filed as active; the % refers to the signal ratio)
In short: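 Wild-type CHO-K1 cells, plated overnight, exposed 3hr at 37C to 15 concentrations (0.76% DMSO final). Lysed, then HTRF anti-pH2AX (S139) cryptate and anti-H2AX-d2 antibodies, 24 hr room temperature; 665/620 nm emission read.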
% is scaled to controls: 0 for no effect and ±100 for the full control effect.

Thyrotropin receptor (Homo sapiens), sequence (P16473 whole entry, looked up): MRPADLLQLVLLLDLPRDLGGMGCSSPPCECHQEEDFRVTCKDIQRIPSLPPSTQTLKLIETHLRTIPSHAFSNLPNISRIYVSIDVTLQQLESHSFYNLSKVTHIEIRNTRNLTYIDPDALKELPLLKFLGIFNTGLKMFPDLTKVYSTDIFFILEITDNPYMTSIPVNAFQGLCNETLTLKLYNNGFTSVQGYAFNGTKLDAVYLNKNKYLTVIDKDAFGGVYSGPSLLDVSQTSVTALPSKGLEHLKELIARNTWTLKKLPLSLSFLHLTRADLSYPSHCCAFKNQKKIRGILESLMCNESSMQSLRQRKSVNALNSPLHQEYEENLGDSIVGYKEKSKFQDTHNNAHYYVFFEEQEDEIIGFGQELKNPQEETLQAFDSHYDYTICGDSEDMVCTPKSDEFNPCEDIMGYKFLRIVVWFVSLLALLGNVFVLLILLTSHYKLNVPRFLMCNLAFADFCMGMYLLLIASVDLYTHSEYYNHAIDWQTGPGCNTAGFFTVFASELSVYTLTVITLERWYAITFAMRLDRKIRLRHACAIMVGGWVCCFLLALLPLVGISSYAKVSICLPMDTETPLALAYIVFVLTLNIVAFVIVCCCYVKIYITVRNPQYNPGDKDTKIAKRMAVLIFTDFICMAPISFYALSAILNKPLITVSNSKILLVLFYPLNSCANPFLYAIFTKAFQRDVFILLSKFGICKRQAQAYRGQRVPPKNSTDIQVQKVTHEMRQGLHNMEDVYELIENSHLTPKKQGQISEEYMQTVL

CCCC(=O)Nc1ccc(OCC(O)CNC(C)C)c(C(C)=O)c1 (stereo not given)
inactive: outcome [1] | outcome [2] | outcome [3] | outcome [4] | outcome [5] | Potency [6] | Potency [7] | outcome [8] | Potency [9] | outcome [10] | max response [11] 4% | Potency [12]

O=C(O)CSCC(=O)NC1CCSC1=O (stereo not given)
inactive: outcome [1] | outcome [2] | outcome [3] | outcome [13] | outcome [4] | outcome [5] | Potency [6] | Potency [7] | outcome [8] | Potency [14] | Potency [9] | outcome [10] | max response [11] -1.55% | Potency [12]

C=C(C)c1cccc(C(C)(C)N=C=O)c1
inactive: outcome [1] | outcome [2] | outcome [3] | outcome [13] | outcome [4] | outcome [5] | Potency [6] | Potency [7] | Potency [14] | Potency [9] | outcome [10] | max response [11] 3.52% | Potency [15] | Potency [12]

CCCCCCCCCCCCCCCCCC#N
inactive: outcome [1] | outcome [2] | outcome [16] | outcome [13] | outcome [4] | outcome [5] | Potency [6] | Potency [7] | outcome [8] | Potency [14] | Potency [9] | outcome [10] | max response [11] -5.42% | Potency [15]

CC(N)CCCC(C)(C)O (stereo not given)
inactive: outcome [1] | outcome [2] | outcome [3] | outcome [4] | Potency [6] | Potency [7] | outcome [8] | Potency [14] | outcome [10] | max response [11] 10% | Potency [15] | Potency [12]

CC1(C)CC(OC(=O)CCCCCCCCC(=O)OC2CC(C)(C)NC(C)(C)C2)CC(C)(C)N1
inactive: viability change, negative = cytotoxic [1] -0.192% [at 19 µM] | activation [2] -8.72% [at 19 µM] | activation (H2AX phosphorylation) [16] 0.0652% [at 31.6 µM] | activation [13] -0.0727% [at 15.8 µM] | activity change, negative = cytotoxicity [4] -4.19% [at 31.6 µM] | activity change, negative = cytotoxicity [5] 2.8% [at 15.8 µM] | activity change, negative = cytotoxic [6] 12.2% [at 15.8 µM] | cytotoxicity [7] -1.08% [at 15.8 µM] | activity change, negative = cytotoxic [8] 6.12% [at 15.8 µM] | cytotoxicity increase [14] -6.42% [at 15.8 µM] | activity change, negative = cytotoxicity [9] 3.79% [at 15.8 µM] | viability change, negative = cytotoxic [10] -0.0146% [at 15.8 µM] | max response [11] 17% | activity change [15] -4.42% [at 15.8 µM, active compounds read high] | cytotoxicity increase [12] -5.51% [at 15.8 µM]

C=Cc1ccc(C(C)(C)C)cc1
inactive: outcome [1] | outcome [2] | outcome [3] | outcome [13] | outcome [4] | outcome [5] | Potency [6] | Potency [7] | outcome [8] | Potency [9] | outcome [10] | max response [11] -0.639% | Potency [12]

Cc1ccccc1C(N)=O
inactive: outcome [1] | outcome [2] | outcome [3] | outcome [13] | outcome [4] | outcome [5] | Potency [6] | Potency [7] | outcome [8] | Potency [14] | Potency [9] | outcome [10] | max response [11] 3% | Potency [12]

CCN1CCCC1CN (stereo not given)
inactive: outcome [1] | outcome [2] | outcome [3] | outcome [13] | outcome [4] | outcome [5] | Potency [6] | Potency [7] | outcome [8] | Potency [9] | outcome [10] | max response [11] 9.62% | Potency [15] | Potency [12]

CC(=O)C1C(=O)C=C(C)OC1=O (stereo not given)
inactive: outcome [1] | outcome [2] | outcome [16] | outcome [13] | outcome [4] | outcome [5] | Potency [6] | Potency [7] | outcome [8] | Potency [14] | Potency [9] | outcome [10] | max response [11] 1.99% | Potency [15] | Potency [12]

CC1=C(C(=O)O)N2C(=O)[C@@H](NC(=O)[C@H](N)C3=CCC=CC3)[C@H]2SC1
inactive: outcome [1] | outcome [2] | outcome [3] | outcome [4] | outcome [5] | Potency [6] | Potency [7] | outcome [8] | outcome [10] | max response [11] 0.914% | Potency [12]

CC1(C)Oc2ccc(C#N)cc2[C@@H](N2CCCC2=O)[C@@H]1O
inactive: outcome [1] | outcome [2] | outcome [16] | outcome [13] | outcome [4] | outcome [5] | Potency [6] | Potency [7] | outcome [8] | Potency [14] | Potency [9] | outcome [10] | max response [11] 2.51% | Potency [12]

O=C(Cl)c1ccccc1[N+](=O)[O-]
inactive: outcome [1] | outcome [2] | outcome [3] | outcome [13] | outcome [4] | outcome [5] | Potency [6] | Potency [7] | outcome [8] | Potency [14] | outcome [10] | max response [11] 9.73% | Potency [15] | Potency [12]

CCCCOCC(C)O (stereo not given)
inactive: outcome [1] | outcome [2] | outcome [3] | outcome [13] | outcome [4] | outcome [5] | Potency [6] | Potency [7] | outcome [8] | Potency [14] | Potency [9] | outcome [10] | max response [11] 10.5% | Potency [12]

COC(=O)/C=C\C(=O)O
inactive: outcome [1] | outcome [2] | outcome [3] | outcome [13] | outcome [4] | outcome [5] | Potency [6] | Potency [7] | outcome [8] | Potency [14] | Potency [9] | outcome [10] | max response [11] 0.0191% | Potency [15] | Potency [12]

OC[C@H]1O[C@@H](O[C@@H]2[C@@H](CO)O[C@](O)(CO)[C@H]2O)[C@H](O)[C@@H](O)[C@H]1O
inactive: outcome [1] | outcome [2] | outcome [16] | outcome [13] | outcome [4] | outcome [5] | Potency [6] | Potency [7] | outcome [8] | Potency [14] | outcome [10] | max response [11] 1.5% | Potency [15] | Potency [12]

OCC(O)CN1CCN(c2ccccc2)CC1 (stereo not given)
inactive: outcome [1] | outcome [2] | outcome [16] | outcome [4] | outcome [5] | Potency [6] | Potency [7] | outcome [10] | max response [11] 1.76% | Potency [15] | Potency [12]
